According to ChEMBL document CHEMBL4513216, “Probing the Open Global Health Chemical Diversity Library for Multistage-Active Starting Points for Next-Generation Antimalarials” (ACS Infect Dis, 2020):
The campaign covered roughly 69,000 compounds. About 8,600 (12%) showed an effect of 50% or more. Shown is part of a subset that was picked to be rich in strong results.

System: Plasmodium berghei
Test: Screen against P. berghei liver stage (PbLuc), transformed with Luciferase, at 10uM
Type: functional, HepG2
Details: tested at 10 uM

SMILES	INHIBITION
COc1ccc(S(=O)(=O)N[C@H]2CN(C(C)=O)C[C@@H]2C(C)C)cc1F	17.7%
CCN(Cc1nc2c(cnn2C)c(=O)[nH]1)c1cc(C)cc(C)c1	64.7%
Cn1cc(C2CC(=O)NC23CCN(Cc2cccc(F)c2)CC3)cn1 (centres undefined)	-1.36%
O=C(CCCN1CCCCC1)NC(C(=O)O)c1cccc(F)c1 (centres undefined)	-20%
CCCc1noc(C(C)N2CC(n3cccn3)C2)n1 (centres undefined)	8.77%
CC(C(=O)NC1CC1)n1nc(-c2cccs2)cc(N)c1=O (centres undefined)	23.9%
CCc1cn[nH]c1C1CCN(c2cc(C)c3cccc(OC)c3n2)CC1	42.7%
Cc1ccc(NC2CCN(C(=O)c3cccc4c3ccn4C)CC2)nn1	31.2%
CC(NC(=O)CCn1cccn1)c1cn(-c2ccccc2)nn1 (centres undefined)	-15.5%
O=C1OCCC1N1CCN(c2ccccn2)CC1 (centres undefined)	59.3%
O=C(c1coc(COc2ccccc2F)n1)N1CCCO1	-4.235%
Cn1nc(N2CCCC(C(=O)Nc3nccs3)C2)ccc1=O (centres undefined)	21.5%
CC(=O)NCC(=O)N1CCC2(CC1)CN(c1cccnc1)C(=O)CO2	17.1%
CCOCC1CN(Cc2cnn(C)c2)Cc2c1cnn2CC (centres undefined)	53.2%
CC(NC(=O)c1cccs1)(C(N)=O)c1cccc(C(F)(F)F)c1 (centres undefined)	62%
c1ccc(OCc2nnc3n2CCN(CC2CC2)C3)nc1	39.3%
CC(=O)N1N=C(c2ccccc2)OC1C(=O)N(C)CCc1ccccc1 (centres undefined)	38.2%
COc1ccc(C)cc1CN1CCN(Cc2nccn2C)C(C)C1 (centres undefined)	-78.3%
COc1ccccc1-c1ccc(C(=O)N2C[C@@H]3CC[C@H]2CN(C)C3)cc1	58.3%
O=C(NC1CCCC1)[C@@H]1C[C@@H]2CCN(Cc3ccoc3)C[C@H]2O1	54.8%

SMILES	INHIBITION
O=C(NCC1CCCO1)c1cc(Sc2ncccn2)ccn1 (centres undefined)	32.8%
CCc1cnc(CN(C)C2CCN(CC(=O)Nc3nccs3)C2)o1 (centres undefined)	52.3%
CCc1nc2n(n1)CC(Nc1cc(C)nc3ncnn13)CC2 (centres undefined)	3.95%
Cc1cnn(CCNCC(O)COc2c(C)ccc(C)c2C)c1 (centres undefined)	52.7%
O=C(Cc1c[nH]c2ncccc12)NCC(O)c1ccccc1F (centres undefined)	26.05%
N#Cc1cccc(OCC(=O)N(Cc2ccsc2)C2CC2)c1	54.5%
Cc1cc(-c2cnc(N3CCNC(=O)C3)nc2-c2ccc(C)o2)on1	35.8%
c1cncc(C2=NOC3(CCN(Cc4c[nH]c5ccccc45)CC3)C2)c1	44.1%
CCN(CC)C(=O)Nc1ccc(C(=O)N(C)C)c(C)c1	19.7%
c1ccc2c(N3CCCCC3Cn3cncn3)ncnc2c1 (centres undefined)	-11.1%
CCC(=O)Nc1ccc(F)cc1OC	27.6%
COc1ncc(CN(C)C(C)c2cccnc2)cn1 (centres undefined)	5.85%
CCn1ncc(Cn2cc(Cl)c(N)n2)c1C	51.5%
Cc1ncc2c(n1)CN(CC(=O)Nc1nnc(C)s1)CC2	34.7%
Cc1cc(C)n(C2CN(CCC(=O)NC3CCCCC3)C2)n1	25.6%
Cc1cccc2c1OCCC2NCc1c(C(C)C)nn(C)c1N(C)C (centres undefined)	-41.2%
CC(C)N1CCc2[nH]nc(C(=O)N3CCOCC3)c2C1	-1.12%
Cc1noc(C(C)N2CCN(CCOCC(F)(F)F)CC2)n1 (centres undefined)	12.85%
CN(C)CCN1CCC2(CCN(C(=O)c3ccncc3)CC2)C1=O	13.7%
